# tim10-1 inh: tim10-1 yeast growth inhibition | S. cerevisiae tim10-1 ts strain growth, BacTiter-Glo, 24 h | inhibition, % at 20 µM | actives 2.2% (n = 330,000);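 active = inhibition of at least 40%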;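 note: mutant grown at 25 °C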
# SKKanGAS inh: blocks kanamycin growth of S. pyogenes SKKanGAS strain; inhibition, % at 7.5 µM; BacTiter-Glo, 6 h; actives 1.3% (n = 300,000);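 active = mean replicate score, as percent of positive control median, at least 50; inconclusive = mean below 50 but one replicate at or above 50; inactive = mean and every replicate below 50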;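 note: strain carries kanamycin resistance gene driven by streptokinase promoter and grows in 40 µg/ml kanamycin; loss of luminescence reflects streptokinase promoter inhibition or plain growth inhibition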
# PfHsp90 set2: growth inhibition of yeast expressing Plasmodium Hsp90; S. cerevisiae expressing PfHsp90, BacTiter-Glo ATP, 48 h; yeast lacking PDR1 and PDR3 efflux regulators; inhibition, % at 9.4 µM; actives 0.32% (n = 310,000);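 active = every replicate shows inhibition above about 80%, whatever the replicate mean, limit read from the data; inconclusive = mean inhibition reaches the set limit but some replicate falls short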
# TIM10 inh: growth inhibitors of TIM10 yeast strain | actives 1.4% (n = 330,000) | S. cerevisiae TIM10 strain growth, BacTiter-Glo luminescence, 24 h | inhibition, % at 10 µM;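 active = inhibition of 40% or more at the single tested concentration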;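 note: wild-type TIM10 isogenic control strain grown at permissive 25 °C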
# tim23-1 inh: growth inhibitors of tim23-1 mutant yeast | S. cerevisiae tim23-1 growth, BacTiter-Glo luminescence, 24 h | inhibition, % at 20 µM | actives 1.3% (n = 330,000) | AID 463212;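 active = growth inhibition of the mutant yeast at or above 50%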;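 note: temperature-sensitive mutant grown at 25 °C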
# tim10-1 conf: confirmation of tim10-1 mutant yeast growth inhibitors. actives 56% (n = 7,400). shares compounds with tim10-1 inh. inhibition, % at 20 µM. S. cerevisiae tim10-1 ts strain growth, BacTiter-Glo, 24 h;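 active = inhibition of yeast growth at or above a set limit in either of two repeat tests at 20 µM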;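 note: tim10-1 mutant grown at permissive 25 °C to find synthetic lethal compounds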
# tim10 confirm: TIM10 yeast growth inhibition, confirmed; inhibition, % at 10 µM; S. cerevisiae tim10 strain growth, BacTiter-Glo luminescence, 24 h; AID 463215; shares compounds with TIM10 inh; actives 63% (n = 4,600);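 active = inhibition of yeast growth at or above a set limit in either of two replicates at 10 µM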; note: this counterscreen used the strain with wild-type TIM10
# tim23-1 confirm: confirmation of tim23-1 mutant yeast growth inhibitors. S. cerevisiae tim23-1 growth, BacTiter-Glo luminescence, 24 h. shares compounds with tim23-1 inh. inhibition, % at 20 µM. AID 463218. actives 83% (n = 4,400);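 active = inhibition above about 39% in either of two replicate wells at 20 µM, limit read from the data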;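 note: temperature-sensitive tim23-1 mutant grown at 25 °C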
# Numbers stand for hits; n = inactive; u = inconclusive; x = not tested or not shown. The list is not random: actives were taken first. Their share in the collection is about 4.4%.
SMILES,tim10-1 inh,SKKanGAS inh,PfHsp90 set2,TIM10 inh,tim23-1 inh,tim10-1 conf,tim10 confirm,tim23-1 confirm
O=C(NC(=S)NCc1ccccc1)c1cccs1,51,n,n,n,61,43,x,52
Cc1ccccc1-n1ncc2c([N+](=O)[O-])cc([N+](=O)[O-])cc21,48.0,n,n,68.3,77.3,35.2,75.3,n
O=C(C1=C[C@@H](C2CCCCC2)C[C@@H](OCc2ccc(CO)cc2)O1)N1CCN(Cc2ccccc2)CC1,n,n,n,n,n,x,x,x
CNC(=O)c1cc2cccc(OC)c2oc1=O,n,n,n,n,n,x,x,x
CC1CN(CC(O)c2ccc(Br)cc2)CCO1 (stereo not drawn),x,x,n,x,x,x,x,x
COc1ccc(-c2cc(=O)oc3cc(OCC(=O)NCC4CCC(C(=O)O)CC4)ccc23)cc1 (stereo not drawn),n,n,n,n,n,x,x,x
COc1ccc(C2N(c3ccccc3)C(=O)C2(F)F)cc1OC (stereo not drawn),n,n,n,n,n,x,x,x
COc1ccccc1C(C)NC(=O)CCNC(=O)c1ccc(Cl)cc1 (stereo not drawn),n,x,n,n,n,x,x,x
COc1ccc(OC)c(/C=C/C(=O)N2CCN(S(=O)(=O)c3ccc(C)cc3C)CC2)c1,n,x,n,n,n,x,x,x
COc1ccc(S(=O)(=O)N2CCCCCC2)cc1C(=O)Nc1ccc(C(=O)N(C)C)cc1,n,x,x,n,n,x,x,x
CSc1ccccc1NC(=O)CN(C)C(=O)C1CC(=O)N(C(C)c2ccccc2)C1 (stereo not drawn),n,x,n,n,n,x,x,x
COc1cccc(/C=C2\CCc3ccccc3C2=O)c1,n,n,n,n,n,x,x,x
CCCCn1c(-c2cccs2)nc2nc3ccccc3nc21,50.7,n,x,n,52.0,36.2,x,66.0
Cc1cccc(NC(=S)NNC(=O)COc2ccc(Cl)cc2Cl)c1,46,n,n,43,52,32,n,42
N/C(=N\OC(=O)Nc1ccccc1)c1ncc([N+](=O)[O-])s1,51,n,n,57,77,48,60,n
CC(=O)N(C)c1ccc(NC(=O)N2CCOCC2)cc1,n,n,n,n,n,x,x,x
CCOC(=O)c1c2c(n(C)c1C)C(=O)C(=O)c1ccc(Br)cc1-2,57,59,x,66,56,n,44,47
COc1ccc(CN2CCc3c([nH]c4ccccc34)C2)c(OC)c1C,n,n,n,n,n,x,x,x
O=Cc1cc2ccccc2nc1SCCCF,64,n,n,78,67,69,72,55
O=C1c2c(Br)c(Br)c(Br)c(Br)c2C(=O)N1c1ccccn1,76,n,n,69,86,75,75,58
O=C(NC1(Cc2ccccc2)CCN(CCCc2ccccc2)C1=O)c1ccccc1 (stereo not drawn),n,x,n,n,n,x,x,x
CC(C)(C)C(=O)Nc1sc2c(c1C#N)CCN(Cc1ccccc1)C2,n,n,n,n,n,x,x,x
O=C(CNc1cccc([N+](=O)[O-])c1)N/N=C/c1ccc([N+](=O)[O-])o1,n,n,n,n,n,x,x,x
COc1ccc(CC(=O)NC(=S)Nc2cccc(C)c2)cc1,46,n,n,47,62,29,36,46
Cc1ccc(C(c2nnnn2CCc2ccccc2)N2CCC(C)CC2)cc1 (stereo not drawn),44.9,n,n,46.9,n,35.9,n,x
SMILES,tim10-1 inh,SKKanGAS inh,PfHsp90 set2,TIM10 inh,tim23-1 inh,tim10-1 conf,tim10 confirm,tim23-1 confirm
O=C(N=Nc1c(O)[nH]c2ccc(F)cc12)c1ccc(NS(=O)(=O)c2cccs2)cc1,n,x,n,n,n,x,x,x
O=C(Oc1ccccc1C(=S)N1CCOCC1)c1ccc([N+](=O)[O-])cc1[N+](=O)[O-],56,n,n,45,54,49,49,52
CCN1/C(=C/C=C/C=C/c2sc3ccccc3[n+]2CC)Sc2ccccc21,80,104,x,81,89,79,n,86
O=c1ccc2cc3c(-c4ccccc4)coc3cc2o1,60,n,n,46,64,61,58,66
CCOc1cccc(NC(=O)/C(C#N)=C\c2cccnc2)c1,61,n,n,52,81,40,48,79
NC(=O)c1[nH]cnc1N,n,n,n,n,n,x,x,x
COc1ccc(C2(C)NC(=O)N(CC(=O)Nc3ccc(C)cc3Br)C2=O)cc1OC (stereo not drawn),n,n,n,n,n,x,x,x
Cn1c(N2CCCC2)nc2c1c(=O)n(Cc1ccc(Cl)cc1)c(=O)n2C,55,n,n,56,53,40,35,60
CCOC(=O)N/N=C/c1c(C)nn(-c2cccc(C(F)(F)F)c2)c1Cl,47,n,n,n,58,36,x,60
CCc1ccc(NC(=O)CN2CCN(c3ccc(OC)cc3)CC2)cc1,x,x,n,x,x,x,x,x
Cc1nc2c(ccc3nc(NC(=O)Cc4cccc5ccccc45)sc32)s1,55,n,n,n,60,37,x,64
O=C(Oc1c(Cl)cc(Cl)c2cccnc12)c1ccco1,65,85,129,71,89,48,67,72
Cc1ccc(SCCNC(=S)Nc2ccc(C)c(C)c2)cc1,n,n,n,n,n,x,x,x
Cc1ccc(C(=O)Sc2cccccc2=O)cc1,74.1,n,104.0,73.2,89.3,76.8,89.3,n
Cc1cc(C)c2c(N)c(S(=O)c3ccc(C(C)(C)C)cc3)sc2n1 (stereo not drawn),63,n,n,n,60,44,x,62
Cc1cccc(C)c1NC(=O)c1ccc(OCc2c(C)noc2C)cc1,n,x,n,n,n,x,x,x
COc1cccc(-n2cnc3scc(-c4cccs4)c3c2=O)c1,43,n,n,n,52,42,x,50
CCOc1ccc(/C=C/[N+](=O)[O-])c2ccccc12,51,n,n,65,73,n,55,n
CC(NC(=O)c1ccccc1F)c1nnc(SCC(=O)Nc2nnc(C3CC3)s2)n1C (stereo not drawn),n,n,x,n,n,x,x,x
N/C(Cc1cccs1)=N\OC(=O)COc1ccccc1Cl,n,n,n,n,n,x,x,x
COc1ccc(/C=C/C(=O)Nc2ccccc2)cc1S(=O)(=O)N1CCOCC1,n,n,n,n,n,x,x,x
Cc1nnnn1/C(=C\c1ccccc1)C(=O)OCC(=O)Nc1ccc(Cl)cc1F,44,n,n,96,80,n,75,40
Cc1ccc(C2CC(=O)NC(SCc3ccccc3)=C2C#N)cc1 (stereo not drawn),n,n,n,n,n,x,x,x
O=C1C=CC(=O)N1N(c1ccccc1)c1ccccc1,65,n,96,54,55,67,61,47
O=C(COC(=O)c1cc(S(=O)(=O)N2CCOCC2)c(Cl)cc1Cl)NCc1ccco1,n,x,n,n,n,x,x,x

# Source: PubChem BioAssay (several laboratories)
